Test results published in PubChem BioAssay (Tox21).
Values without a mark were called inactive. The call rests on the fitted dose curve; in most records, active means well fitted curve in the direction sought with a large enough effect in the repeat runs; inconclusive means weak or mixed curves; inactive means flat fitted curve, though single readings scatter.

test: qHTS assay to test for compound auto fluorescence at 590 nm (red) in HepG2 cells (AID 720674); conditions: HepG2 autofluorescence, red 540/590 nm, 1 h; series mostly up to 46 µM; fluorescence, relative to Rose Bengal: at the top concentration
Text: U.S. Tox21 Program National Center for Advancing Translational Sciences [NCATS] NIH Chemical Genomics Center [NCGC] U.S. Environmental Protection Agency [EPA] National Institutes of Environmental Health Sciences [NIEHS] National Toxicology Program [NTP] U.S. Food and Drug Administration [FDA] Tox21 Assay Overview: Compound auto fluorescence often interferes with screening of the compound library against various biological targets and signaling pathways. Some of these compounds may have fluorophoric properties. Such properties may interfere with the assay outputs resulting in false positives and/or negatives. To decrease such complications and ensure the compound activities are relevant in terms of biological response, the Tox21 10K compound library was screened for auto fluorescence. From the fluorophores used as reporter signals in our screening assays, the auto fluorescence equivalencies of compounds against three fluorophores have been evaluated: Triamterene, Fluorescein and Rose Bengal sodium for blue, green and red fluorescence, respectively. The fluorescence intensities were measured using Excitation/Emission wavelengths at 405/460nm, 485/535nm and 540/590nm for blue, green and red labels, respectively. This assay includes the red fluorescence data.
Tox21 Assay Protocol Summary: 2,000 HepG2 cells in 5 uL of culture medium (MEM containing 10% FBS) per well were dispensed into black wall/clear bottom 1536-well plates using a Multidrop Combi Dispenser (ThermoFisher Scientific, Waltham, MA). The assay plates were incubated overnight at 37 C to allow cell attachment to the well bottom, followed by the transfer of 23 nL compound or DMSO vehicle by a pintool work station (Kalypsys , San Diego, CA). After the assay plates were incubated for 1 hr at 37 C and 5% CO2, fluorescence intensities in the assay plates were measured by an Envision (PerkinElmer, Shelton, CT) plate reader using three labels for measuring blue, green and red fluorescence at […] 460, 535 and 590 nm respectively.
On the % scale 0 is the no-effect control and ±100 the full control effect.

In order of falling “fluorescence, relative to Rose Bengal” value:
1. CCC(=O)O[C@](Cc1ccccc1)(c1ccccc1)[C@H](C)CN(C)C  -0.034% [at 91.3 µM]
2. Clc1ccc([C@@H]2C[C@H]3CC[C@@H]2N3)cn1  -0.357% [at 91.3 µM]
3. C[C@]12CC[C@H]3[C@@H](CCC4=CC(=O)CC[C@@]43C)[C@@H]1CC[C@@H]2OC(=O)CCc1ccccc1  -0.519% [at 91.3 µM]

In order of falling “fluorescence, relative to Rose Bengal” value:
1. COc1cc(C[C@H](C)N)c(OC)cc1Br  -0.0494% [at 95.7 µM]
2. CC[C@@H](O)C(C[C@@H](C)N(C)C)(c1ccccc1)c1ccccc1  -0.21% [at 95.7 µM]

In order of rising “fluorescence, relative to Rose Bengal” value:
1. CCC(=O)O[C@H]1[C@@H](N2CCCCC2)C[C@H]2[C@@H]3CC[C@H]4C[C@H](OC(C)=O)[C@@H](N5CCCCC5)C[C@]4(C)[C@H]3CC[C@@]21C  -0.344%
2. CN1C2CCC1CC(OC(c1ccccc1)c1ccc(Cl)cc1)C2 (stereo unspecified)  -0.292%
3. CN1CCN=C(c2ccccc2)c2cc(Cl)ccc21  -0.225%
4. Cc1ccc2c(c1)[C@]13CCCC[C@@H]1[C@H](C2)N(C)CC3  -0.211%
5. CC(=O)O[C@H]1C[C@H](O[C@H]2[C@@H](O)C[C@H](O[C@H]3[C@@H](O)C[C@H](OC4CC[C@@]5(C)C(CC[C@@H]6[C@@H]5CC[C@]5(C)[C@@H](C7=CC(=O)OC7)[C@@H](O)C[C@]65O)C4)O[C@@H]3C)O[C@@H]2C)O[C@H](C)[C@H]1O[C@@H]1O[C@H](CO)[C@@H](O)[C@H](O)[C@H]1O (stereo partly specified)  -0.0991%
6. C#C[C@]1(OC(=O)CCCCCC)CC[C@H]2[C@@H]3CCC4=CC(=O)CC[C@@H]4[C@H]3CC[C@@]21C  0.0147%
